This note sets out measurements from PubChem BioAssay (NCI).

About 79,000 compounds went through this panel and 15% of them were active in at least one assay; those are over-represented in the sample as a whole. A number with no mark means an inactive call. Activity calls are given as the source filed them. No stated cut-off is given here; in the data, active means growth inhibition above about 70%; inactive means the rest.

This experiment in a line: NCI Yeast Anticancer Drug Screen. Data for the mlh1 rad18 strain (AID 175). Conditions: S. cerevisiae mlh1 rad18 strain growth inhibition; at 50.0 µM; hits give high values. In a few lines:
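A repair-deficient yeast strain is exposed to test compound, and growth is scored relative to vehicle-treated controls.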
`CCN(/N=C1\CC2C=CCN(C2)C(=O)Cc2c1[nH]c1ccccc21)S(=O)(=O)c1ccc(C)cc1` (stereo not given): the growth inhibition was 19.4%.
Take `O=C(O)C1CCCCC1C(=O)O.[NH-]C1CCC1.[NH2-].[Pt+2]` (stereo not given): the growth inhibition was 99.1% (active).
Next, `COC(=O)CCCN1C(=O)c2ccccc2C1=O`: -3.95%; `COC(=O)N/N=C/c1ccc(NC(C)=O)cc1`: -5%.
Next, `O=C1c2cc(Cl)ccc2OCC1Cl` (stereo not given): 7.4%; `O=C1C(Cl)N(c2ccc(Cl)cc2Cl)C1c1c[nH]c2ccccc12` (stereo not given): -20.4%; `CCOC(=O)CNc1nnnn1C1OC(CO)C(O)C1O` (stereo not given): -19.6%.
As for `Cc1cc(-c2ccccc2)c(C#N)c(=O)[nH]1`, the growth inhibition was -7.35%.
Next, `COc1ccc(C(=O)N/N=C/c2ccccc2)cc1`: -18.1%; `CCCC=NCCCC`: -24.4%.
Next, `CCOP(=O)(OCC)/C(C#N)=C\c1ccc(N(C)C)cc1`: -0.65%.
Then `Nc1ccc(Cl)cc1[N+](=O)[O-]`, with 15.8%; and `C[C@@]12C[C@@H](c3ccccc3O1)N1CCCSC1=N2`, with 12.4%.
With `c1ccc2c(C3CO3)c3ccc4ccccc4c3cc2c1` (stereo not given), the growth inhibition is 99.2% (active).
Then `Cc1cccc(C)c1NC(=O)C(=O)Cc1nc2ccccc2s1`, with -6.8%; and `CC(=O)[C@@]1(O)CC[C@H]2[C@@H]3C[C@H](C)C4=CC(=O)CC[C@]4(C)[C@H]3[C@@H](O)C[C@@]21C`, with -22.4%.
`C#[N+]CCOP(=O)(OCC1OC(n2cc(C)c(=O)[nH]c2=O)CC1N=[N+]=[N-])O[C@H]1CC[C@@]2(C)C(=CC[C@H]3[C@@H]4CC[C@H](C(C)CCCC(C)C)[C@@]4(C)CC[C@@H]32)C1` (stereo not given in full): the growth inhibition is -17.4%.
In the case of `COc1c(OCC(O)CN2CCCCC2)c2c(C)coc2c2ccoc12` (stereo not given), the growth inhibition is 23.1%.
For `O=C(CCN1CCOCC1)Nc1ccc(F)cc1F`, the growth inhibition is -6.1%.
Then `CC(C)(Oc1ccc2c(=O)cc(-c3ccc(Cl)cc3)oc2c1)C(=O)Nc1c(Cl)cccc1Cl`, with 16.8%; and `COc1ccc(C2=C(Cl)c3cc(OC)c(OC)cc3C2Cl)cc1OC` (stereo not given), with 17.4%; and `CC(=O)Oc1cccc2ccccc12`, with -5.65%.
Then `O=C(Nc1cccc(O)c1)OC1CCCCC1`, with 24.4%; and `O=C(c1ccco1)N(C(=S)N1CCN(c2ccccc2)CC1)C1CCCCC1`, with 19.1%; and `CS/C(c1ccccc1)=[N+](/C)[O-]`, with 25.6%.
Then `CCN(CC)c1ccccc1S(=O)(=O)O`, with -6.35%; and `Clc1ccc(/C=C/c2nc3ccccc3s2)cc1Cl`, with -16.2%; and `O=C(O)/C=C\c1cc2c(cc1[N+](=O)[O-])OCO2`, with -2.5%.
For `CCN(Cc1cc(Nc2ccnc3cc(Cl)ccc23)ccc1O)C(=O)N1CCN(C)CC1`, the growth inhibition was 11.1%.
Next, `C(=C\c1ccccn1)/c1ccc(/C=C/c2ccccn2)cc1`: 13.7%; `COC(=O)c1nc2c(N)nc(-c3ccccc3)nc2nc1N`: -1.95%; `O=C=Nc1ccc(Cc2ccc(N=C=O)cc2)cc1` (tested in a mixture with another compound): 14.3%.
Then `Cc1ccccc1N(CC1CO1)CC1CO1` (stereo not given), with -3.25%.
Next, `COc1cc2c3c(c1)SC(C)C(=O)N3CCN2` (stereo not given): 6.55%.
Consider `Cc1cccc(N=C(Nc2cccc(C)n2)Nc2cccc(C)n2)n1`, for which the growth inhibition is 31.1%.
For the compound `CCOC(=O)COc1cc2c(cc1C(C)c1cc(OC)c(OC)c(OC)c1)OCO2` (stereo not given), the growth inhibition is 10.9%.
Then `O=C(N/C(=C\c1ccccc1[N+](=O)[O-])c1nc2ccccc2[nH]1)c1ccccc1`, with -1.7%; and `Oc1ccc(C=NCCN=Cc2ccc(O)cc2)cc1`, with 12.1%.
Next, `NC(=O)NC(c1ccc(O)cc1)c1cc2c(cc1O)OCO2` (stereo not given): -0.55%; `C/C(=N/C(=O)NN)c1ccc(Cl)cc1`: 31.9%.
